# PubChem BioAssay
# Unmarked numbers belong to inactive results. Entries that show only a call come without a potency. For part of these data: Potency and affinity values are given separately. The source made the active and inactive calls. Unless noted, no rule for the calls is given here.
# Legend:
# [1] = antimalarial activity against Dd2 strain (AID 2302;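 active = growth inhibition above 50% at the single 2 µM test dose, taken to imply half-maximal potency below 2 µM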); settings: P. falciparum Dd2 in RBCs, LDH growth readout, 72 h; at 2 µM; stronger effect = higher value
# [2] = HepG2 cytotoxicity, primary screen, cytotoxicity control for P. falciparum antimalarial project, cell-based, ATP luminescence (AID 2303;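 active = inhibition above 50%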); settings: HepG2 viability, 24-48 h, at 10 µM, stronger effect = higher value
# [3] = molecular target: L-lactate dehydrogenase (Plasmodium falciparum (isolate CDC / Honduras)) (UniProt Q27743); assay: PfLDH activity inhibition – cell lysate, 3D7 strain, counter-screen for P. falciparum growth inhibition project (AID 2304); settings: P. falciparum 3D7 crude extract, LDH APAD/NBT absorbance; at 2 µM; stronger effect = higher value
# Sequence of L-lactate dehydrogenase (Plasmodium falciparum (isolate CDC / Honduras)) (Q27743 whole entry, looked up): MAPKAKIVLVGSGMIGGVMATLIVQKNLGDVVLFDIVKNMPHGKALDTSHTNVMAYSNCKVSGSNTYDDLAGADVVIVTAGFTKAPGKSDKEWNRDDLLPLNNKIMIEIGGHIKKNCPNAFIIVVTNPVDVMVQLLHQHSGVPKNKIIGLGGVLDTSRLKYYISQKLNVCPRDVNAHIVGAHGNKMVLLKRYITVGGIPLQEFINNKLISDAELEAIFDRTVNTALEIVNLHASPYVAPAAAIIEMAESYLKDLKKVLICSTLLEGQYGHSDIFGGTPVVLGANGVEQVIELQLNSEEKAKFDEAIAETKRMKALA
# [4] = inhibition of 3D7 malaria parasite growth – strain 3D7 (AID 2306); settings: P. falciparum 3D7 erythrocytic growth, LDH absorbance, 72 h; at 2 µM; stronger effect = higher value
# [5] = molecular target: Calcium-dependent protein kinase 1 (Plasmodium falciparum (isolate 3D7)) (UniProt P62344); assay: PfCDPK1 kinase inhibitors, biochemical, TCAMS library (AID 1159585; cut-off not given, nearly all actives have IC50 up to about 0.98 µM;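 also: inhibitors leave more ATP so luminescence rises with inhibition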); settings: recombinant PfCDPK1, Kinase-Glo ATP depletion luminescence
# Sequence of Calcium-dependent protein kinase 1 (Plasmodium falciparum (isolate 3D7)) (P62344 whole entry, looked up): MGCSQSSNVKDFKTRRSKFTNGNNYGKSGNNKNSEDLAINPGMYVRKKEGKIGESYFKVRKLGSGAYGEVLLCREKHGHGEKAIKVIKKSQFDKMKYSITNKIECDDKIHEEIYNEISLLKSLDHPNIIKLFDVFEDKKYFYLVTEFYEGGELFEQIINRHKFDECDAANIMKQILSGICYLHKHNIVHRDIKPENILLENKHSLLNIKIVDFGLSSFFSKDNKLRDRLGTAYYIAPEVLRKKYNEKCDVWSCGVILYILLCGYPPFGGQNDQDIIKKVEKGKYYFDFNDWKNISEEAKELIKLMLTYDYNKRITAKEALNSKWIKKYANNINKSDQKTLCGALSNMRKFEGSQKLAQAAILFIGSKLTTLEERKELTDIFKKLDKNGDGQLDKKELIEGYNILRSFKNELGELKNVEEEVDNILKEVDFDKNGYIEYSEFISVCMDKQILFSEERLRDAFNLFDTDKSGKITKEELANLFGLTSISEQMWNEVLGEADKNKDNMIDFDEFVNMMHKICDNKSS
# [6] = molecular target: Plasmodium falciparum protein kinase 6 (PK6, PF3D7_1337100) (UniProt Q8IDW1); assay: PfPK6 kinase inhibitors, biochemical, TCAMS library (AID 1159586); settings: recombinant PfPK6, Kinase-Glo ATP depletion luminescence
# Sequence of Plasmodium falciparum protein kinase 6 (PK6, PF3D7_1337100) (Q8IDW1 1-305): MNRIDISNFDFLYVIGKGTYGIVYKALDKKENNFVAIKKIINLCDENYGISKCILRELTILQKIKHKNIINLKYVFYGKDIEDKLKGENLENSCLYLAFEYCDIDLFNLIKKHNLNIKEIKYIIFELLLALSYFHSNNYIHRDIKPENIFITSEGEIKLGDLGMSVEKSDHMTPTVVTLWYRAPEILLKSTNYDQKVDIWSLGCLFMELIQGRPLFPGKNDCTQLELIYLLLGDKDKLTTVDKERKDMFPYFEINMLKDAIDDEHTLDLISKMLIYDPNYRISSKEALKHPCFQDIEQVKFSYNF
# [7] = molecular target: Protein kinase 7 (PK7), Plasmodium falciparum 3D7 (PF3D7_0213400) (UniProt Q7YTF7); assay: inhibition of Plasmodium PK7 catalytic activity – biochemical, TCAMS antimalarial set, Kinase-Glo luminescence (AID 1159587); settings: recombinant PfPK7, Kinase-Glo ATP depletion luminescence
# Sequence of Protein kinase 7 (PK7), Plasmodium falciparum 3D7 (PF3D7_0213400) (Q7YTF7 1-343): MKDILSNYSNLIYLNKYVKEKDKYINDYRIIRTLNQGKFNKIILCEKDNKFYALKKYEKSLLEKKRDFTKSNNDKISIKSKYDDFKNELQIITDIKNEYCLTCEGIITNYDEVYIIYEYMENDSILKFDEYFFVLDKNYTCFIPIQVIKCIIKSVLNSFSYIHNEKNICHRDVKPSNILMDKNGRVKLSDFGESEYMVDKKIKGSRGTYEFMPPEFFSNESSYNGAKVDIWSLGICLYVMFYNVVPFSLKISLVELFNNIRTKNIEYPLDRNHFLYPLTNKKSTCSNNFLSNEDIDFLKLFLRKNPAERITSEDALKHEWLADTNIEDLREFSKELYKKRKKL
# [8] = molecular target: Calcium-dependent protein kinase 4 (Plasmodium falciparum (isolate 3D7)) (UniProt Q8IBS5); assay: PfCDPK4 kinase inhibitors, biochemical, TCAMS library (AID 1159588; cut-off not given, nearly all actives have IC50 up to about 0.91 µM); settings: recombinant PfCDPK4, Kinase-Glo ATP depletion luminescence
# Sequence of Calcium-dependent protein kinase 4 (Plasmodium falciparum (isolate 3D7)) (Q8IBS5 whole entry, looked up): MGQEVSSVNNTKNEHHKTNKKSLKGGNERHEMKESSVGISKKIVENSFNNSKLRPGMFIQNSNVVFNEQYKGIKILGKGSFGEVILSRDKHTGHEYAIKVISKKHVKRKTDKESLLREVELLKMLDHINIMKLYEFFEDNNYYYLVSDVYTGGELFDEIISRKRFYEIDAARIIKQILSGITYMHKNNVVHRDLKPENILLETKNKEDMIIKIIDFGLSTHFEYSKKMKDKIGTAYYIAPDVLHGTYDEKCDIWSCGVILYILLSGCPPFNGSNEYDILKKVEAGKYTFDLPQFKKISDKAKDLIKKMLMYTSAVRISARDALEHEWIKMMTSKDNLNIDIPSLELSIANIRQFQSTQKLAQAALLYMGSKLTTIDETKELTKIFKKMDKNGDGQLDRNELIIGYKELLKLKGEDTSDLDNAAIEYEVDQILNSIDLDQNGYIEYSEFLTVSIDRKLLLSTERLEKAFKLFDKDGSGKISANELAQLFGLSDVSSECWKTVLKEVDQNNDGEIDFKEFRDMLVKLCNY
Structure (SMILES),growth inhibition [1],inhibition [2],inhibition [3] [%],growth inhibition [4],outcome [5],outcome [6],outcome [7],outcome [8]
O=C(Cn1cc(C(F)(F)F)cc(Cl)c1=O)N1CCN(S(=O)(=O)c2ccc(Cl)cc2)CC1,69% (active),14%,0,99% (active),inactive,inactive,inactive,inactive
O=C(CCCCCNC(=O)c1ccc(O)c(-c2ccc(Cl)c(Cl)c2)c1)NC1CCCCCC1,3%,-4%,2,92% (active),inactive,inactive,inactive,inactive
COc1ccc(CNC2CCN(C)CC2)cc1-c1ccc(S(=O)(=O)NCc2cccnc2)s1,3%,10%,-4,100% (active),inactive,inactive,inactive,inactive
O=C(Nc1ccc(Cl)c(C(F)(F)F)c1)Nc1ccc(Cl)c(C(F)(F)F)c1,96% (active),1%,6,94% (active),inactive,inactive,inactive,inactive
O=C(C=Cc1cccs1)N(CCCn1ccnc1)c1nc2ccc(F)cc2s1,28%,-1%,-1,98% (active),inactive,inactive,inactive,inactive
CC(C)[C@H](NC(=O)c1c(CN2CCC(N3CCCCC3)CC2)c(-c2ccccc2)nc2cc(O)ccc12)c1ccccc1,73% (active),10%,4,100% (active),inactive,inactive,inactive,inactive
Cc1ccc2ncc(Cl)c(CCN3CCC(NCc4ccc5c(n4)NC(=O)CS5)CC3)c2n1,12%,13%,-3,90% (active),inactive,inactive,inactive,inactive
Cc1cc(Nc2ccc(C)c(C)c2)n2nc(C)nc2n1,45%,10%,-5,95% (active),inactive,inactive,inactive,inactive
O=C(/C=C/c1ccc(Cl)cc1)NCCCCCN1CCC(C(=O)Nc2ccc(Cl)cc2)CC1,-1%,27%,8,99% (active),inactive,inactive,inactive,inactive
COc1ccc2nccc([C@H](O)CN3CCC(NCc4cc(C)c5c(c4)OCCO5)CC3)c2n1,35%,12%,3,96% (active),inactive,inactive,inactive,inactive
Cc1cccc2[nH]c(-c3cccc(-c4cccc(NC(=O)Nc5ccccc5)c4)c3)nc12,64% (active),8%,-6,101% (active),inactive,inactive,inactive,inactive
COc1cc2c(cc1S(=O)(=O)c1ccc(NC(=O)c3ccc4ccccc4c3)cc1)CCN(C)CC2,28%,2%,-4,99% (active),inactive,inactive,inactive,inactive
O=C(Nc1cc(F)cc(F)c1)N1CCOC(CCN2CCC(c3ccccc3)CC2)(c2ccc(Cl)c(Cl)c2)C1 (stereo not drawn),69% (active),31%,0,91% (active),inactive,inactive,inactive,inactive
Cc1nc2c(s1)c(=O)cc(CCc1cccc(F)c1F)n2CC(=O)N(Cc1ccc(-c2ccc(C(F)(F)F)cc2)cc1)C1CCN(C(C)C)CC1,82% (active),98% (active),0,100% (active),inactive,inactive,inactive,inactive
CS(=O)(=O)c1cccc(-c2cnc(N)c3cc(-c4cccc(F)c4)ccc23)c1,13%,45%,2,97% (active),inactive,inactive,inactive,inactive
N#Cc1cccc(Nc2nccc(Nc3ccc(Oc4ccccc4)cc3)n2)c1,17%,12%,-6,94% (active),inactive,inactive,inactive,inactive
NC(N)=Nc1nc(-c2ccc(N=C(N)N3CCC[C@H]3CN3CCCC3)cc2)cs1,66% (active),6%,1,82% (active),inactive,inactive,inactive,inactive
CC(C)C1C(O)=C(c2ccc3ccccc3c2)C(=O)N1Cc1ccsc1 (stereo not drawn),82% (active),11%,3,88% (active),inactive,inactive,inactive,inactive

Structure (SMILES),growth inhibition [1],inhibition [2],inhibition [3] [%],growth inhibition [4],outcome [5],outcome [6],outcome [7],outcome [8]
Cc1cc(-c2cccc3c(C(=O)N4CCc5cc6nccc(N7CCN8CCC[C@H]8C7)c6cc54)cccc23)cc(C)n1,76% (active),13%,-3,97% (active),inactive,inactive,inactive,inactive
COc1cc2c(cc1N(C(C)C)S(=O)(=O)c1sc3ccc(Cl)cc3c1C)CCNCC2,70% (active),98% (active),-3,91% (active),inactive,inactive,inactive,inactive
N#Cc1ccc(-c2ccc(C(=O)NCCCCN3CCC(c4cn(CCO)c5ccccc45)CC3)cc2)cc1,43%,23%,4,93% (active),inactive,inactive,inactive,inactive
Cc1cccc2[nH]c(-c3ccc(-c4ccc(CN5CCN(C6CCN(C)CC6)CC5)cc4)cc3)nc12,100% (active),99% (active),-5,100% (active),inactive,inactive,inactive,inactive
COc1cccc(-c2cnc(N)c(-c3nc4cc(Cl)c(F)cc4[nH]3)c2)c1,26%,37%,6,100% (active),inactive,inactive,inactive,inactive
O=C(CC1SC(N2N=C(c3cccs3)CC2c2ccccc2)=NC1=O)Nc1ccc(Cl)cc1 (stereo not drawn),88% (active),18%,2,83% (active),inactive,inactive,inactive,inactive
O=C(C=Cc1ccc(-c2ccccc2)cc1)N1CCC(CCN2CCC(c3c[nH]c4ccccc34)CC2)CC1,16%,44%,2,87% (active),inactive,inactive,inactive,inactive
COc1ccc(-c2ccc(CNCc3ccccc3)cc2)cc1S(=O)(=O)NCCN1CCCC1,76% (active),36%,-3,102% (active),inactive,inactive,inactive,inactive
CN1CCN(c2ccnc3ccc(NC(=O)Nc4cccc5c(Br)cccc45)cc23)CC1,96% (active),7%,6,100% (active),inactive,inactive,inactive,inactive
Cc1cc(Nc2ccc(O)cc2)nc2cccc(O)c12,28%,22%,-6,99% (active),inactive,inactive,inactive,inactive
c1ccc(-n2ncc(CNCc3ccc(-c4cccc(-c5nc6ccccc6[nH]5)c4)cc3)n2)cc1,9%,21%,3,94% (active),inactive,inactive,inactive,inactive
O=C(O)c1cc(OCC(O)COc2ccc(O)c(C(=O)O)c2)ccc1O,6%,9%,5,99% (active),inactive,inactive,inactive,inactive
CC1(C)N=C(N)N=C(N)N1OCCCc1cc(Cl)c(Cl)cc1Cl,96% (active),55% (active),2,95% (active),inactive,inactive,inactive,inactive
Cc1[nH]c(C)c(-c2ccc(OCc3cc(F)cc(F)c3)nc2)c(=O)c1Cl,97% (active),20%,-6,97% (active),inactive,inactive,inactive,inactive
Cc1c(F)cc(C(=O)NC2CC2)cc1-c1ccc2c(c1)c(C)nn2S(=O)(=O)c1cccs1,92% (active),34%,-3,91% (active),inactive,inactive,inactive,inactive
CC(C)(C)c1ccc2nc(-c3ccc(C(=O)NC4CCN(Cc5ccccc5)CC4)s3)[nH]c2c1,42%,24%,0,91% (active),inactive,inactive,inactive,inactive
Cc1cc(N2CCCC2)nc(Nc2ccc(NC(=O)c3ccccc3)cc2)n1,65% (active),26%,-3,100% (active),inactive,inactive,inactive,inactive
CCOC(=O)c1ccc(OCc2ccc(-c3ccccc3)cc2)cc1,-1%,18%,3,96% (active),inactive,inactive,inactive,inactive
